Compounds without any hit were thinned out: in the full panel of roughly 79,000, 15% have a hit. The source made the active and inactive calls. Cut-off read from the data, not from the text of the source: active = growth inhibition above about 70%; inactive = the rest.
Columns and labels:
[1] = NCI Yeast Anticancer Drug Screen. Data for the rad50 strain (AID 155);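 note: 0% = growth of vehicle-only cultures of the same strain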; details: S. cerevisiae rad50 strain growth inhibition; at 50.0 µM; stronger effect = higher value
Method in brief: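 Genetically altered yeast (DNA repair pathway); compound treatment; growth inhibition vs vehicle ctrl.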

[2] = NCI Yeast Anticancer Drug Screen. Data for the mec2-1 strain (AID 157); details: S. cerevisiae mec2-1 strain, at 50.0 µM, stronger effect = higher value
Method in brief: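 Vehicle-treated cultures served as reference for growth inhibition of compound-exposed mec2-1 yeast.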

[3] = NCI Yeast Anticancer Drug Screen. Data for the sgs1 mgt1 strain (AID 161);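 note: 0% = growth of cultures given vehicle only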; details: S. cerevisiae sgs1 mgt1 strain, at 50.0 µM, stronger effect = higher value
Method in brief: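 Inhibition of yeast growth, normalised to vehicle-treated controls, is reported for a strain bearing genetic alterations in DNA damage repair.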

[4] = NCI Yeast Anticancer Drug Screen. Data for the cln2 rad14 strain (AID 165);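 note: 0% = growth equal to vehicle treated cultures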; details: S. cerevisiae cln2 rad14 strain, at 50.0 µM, stronger effect = higher value
Method in brief: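 Each compound was tested on cln2 rad14 yeast. Inhibition of growth was calculated against vehicle-exposed controls.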

[5] = NCI Yeast Anticancer Drug Screen. Data for the bub3 strain (AID 167); details: S. cerevisiae bub3 mutant strain, at 50.0 µM, stronger effect = higher value
Method in brief: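 Yeast carrying a defined mutation is treated with each compound, and growth is compared with that of vehicle-exposed cells to give inhibition.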

[6] = NCI Yeast Anticancer Drug Screen. Data for the mlh1 rad18 strain (AID 175); details: S. cerevisiae mlh1 rad18 strain growth inhibition; at 50.0 µM; stronger effect = higher value
Method in brief: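 Vehicle-treated cultures served as the reference for growth inhibition in a yeast strain carrying DNA damage repair alterations exposed to each compound.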

Measured: growth inhibition

N#CC1=C(N)N(c2ccccc2)C(c2ccccc2)C1(C#N)C#N (configuration not stated)
inactive: [1] 6.45% | [2] 14.2% | [3] -8.3% | [4] -4.9% | [5] -22.9% | [6] -4.75%

NC(=O)c1c[n+]([O-])ccc1[N+](=O)[O-]
inactive: [1] 40.1% | [2] 5.3% | [3] 34.8% | [4] 28.1% | [5] -14.8% | [6] 18.2%

CO/C(Cc1cc(O)cc(O)c1)=N\N
inactive: [1] -0.45% | [2] 6.3% | [3] 1.25% | [4] -5.65% | [5] 7.85% | [6] -4.1%

C(CCC[Si]12OCCN(CCO1)CCO2)CC[Si]12OCCN(CCO1)CCO2
inactive: [1] 6% | [2] -1.8% | [3] 20.1% | [4] 11.9% | [5] -1.45% | [6] 1.1%

CC/C(C)=N/NS(=O)(=O)c1ccc(C)cc1
inactive: [1] 43.9% | [2] 13.2% | [3] 2.3% | [4] 16% | [5] 1.15% | [6] 42.5%

Cn1nnc(CCCl)n1
inactive: [1] -5.35% | [2] -5.1% | [3] -8.15% | [4] -36.9% | [5] 16.8% | [6] 5.5%

CC(=O)Nc1ccc(/C=C/c2csnn2)cc1
inactive: [1] -7.8% | [2] 7.7% | [3] 11.9% | [4] 8.7% | [5] -4.45% | [6] -3.2%

CCC(=O)NCCO
inactive: [1] -26.9% | [2] -17.7% | [3] -5.65% | [4] -103% | [5] -9% | [6] -5.25%

FC(F)/C=C\c1ccccc1
inactive: [1] 8.85% | [2] -4.55% | [3] -10.4% | [4] -19.8% | [5] -16.9% | [6] 6.9%

Cc1nc2ccc(Cl)cc2c(=O)[nH]1
inactive: [1] -6.35% | [2] -6.45% | [3] -8.65% | [4] -57.2% | [5] -16.2% | [6] 0.9%

Cc1ccc(C2C(Cl)C(=O)N2NC(=O)c2ccc(N)cc2)cc1 (configuration not stated)
inactive: [1] -50.4% | [2] -21.5% | [3] -61.1% | [4] -46.8% | [5] -27.4% | [6] -42%

CCC(=O)COC(C)=O
inactive: [1] -3.75% | [2] -22% | [3] -6.05% | [4] -2.35% | [5] -3.75% | [6] 0.95%

CC(C)=CC(C)(O)c1nc2ccccc2s1 (configuration not stated)
inactive: [1] -2.75% | [2] 21.7% | [3] 7.25% | [4] -6.95% | [5] 1.1% | [6] 5.2%

N=[N+]=CC(=O)OCC(N)C(=O)O (configuration not stated)
inactive: [4] 54.6% | [5] 13.2%
active: [1] 78.7% | [2] 82.2% | [3] 80.2% | [6] 73.9%

Cc1ccc(C)c(NC(=S)Nc2ccccc2)c1
inactive: [1] 0.8% | [2] -9% | [3] 3.5% | [4] -24.6% | [5] 54% | [6] 1.7%

O=S(=O)(Nc1cc(C(F)(F)F)ccc1Cl)c1ccc(F)cc1
inactive: [1] -24.3% | [2] -22.4% | [3] -34.4% | [4] 7.5% | [5] -32.6% | [6] -8%

Cc1nc2cc(N)c(F)cc2[nH]1
inactive: [1] -14.6% | [2] -6.95% | [3] 21.4% | [4] 12.8% | [5] 16.4% | [6] -0.1%

CC(C)(c1cccs1)c1cscc1C(=O)O
inactive: [1] -0.85% | [2] -6.8% | [3] -13.3% | [4] -28.8% | [5] -9.35% | [6] 16.7%

Cc1ccc2nc(Nc3nc(C)cc(C)n3)[nH]c2c1
inactive: [1] -36.9% | [2] -31.6% | [3] -21.9% | [4] -0.3% | [5] -17.8% | [6] -11.9%

N#Cc1c2c(c(=S)n(-c3ccc(Cl)cc3)c1N)CCCC2
inactive: [1] -4.4% | [2] -3.35% | [3] -5.8% | [4] 1.75% | [5] 6.85% | [6] -7.2%

c1ccc(C2=NC3(CCCCC3)N=C2c2ccccc2)cc1
inactive: [1] 27.1% | [2] 12.3% | [3] 6.6% | [4] -32% | [5] 21.2% | [6] 25.1%

S=C(c1ccccc1)N1CCCCC1
inactive: [1] 8% | [2] -1.7% | [3] 0.45% | [4] -23.4% | [5] 16.3% | [6] 4.05%

CC(CO)CCC(O)C(C)(O)C1CCC2(O)C3=CC(=O)C4CC(O)C(O)CC4(C)C3CCC12C (configuration not stated)
inactive: [1] 4.05% | [2] -23.5% | [3] 10.2% | [4] 7.75% | [5] 17.8% | [6] -68.2%

CCCCN(Cc1ccccc1)C(=O)Nc1ccccc1
inactive: [1] 4.5% | [2] 30.1% | [3] 33.1% | [4] -8.1% | [5] 39% | [6] 1.2%

COc1ccc(N(CN2C(=O)CCC2=O)CS(=O)(=O)c2ccc(Cl)cc2)cc1
inactive: [1] 16.6% | [2] 0.2% | [3] 11.5% | [4] 14.9% | [5] -3.75% | [6] -16.4%

C[CH2][Sn]([CH2]C)([O]C(=O)c1ccc2c(c1)OC(C)(C)O2)[O]C(=O)c1ccc2c(c1)OC(C)(C)O2
inactive: [1] 51.3% | [2] 52.1% | [3] 4.7% | [4] 41.4% | [5] 14% | [6] -2.7%

NC(=O)C(=O)NNC(=O)Nc1ccc(Cl)cc1
inactive: [1] 16.8% | [2] 12.3% | [3] 7.8% | [4] -13.3% | [5] 1.75% | [6] 20.8%

Brc1ccc(C2CC(c3cccc4ccccc34)=Nc3ccccc3S2)cc1 (configuration not stated)
inactive: [1] -14.1% | [2] -2.45% | [3] -10.9% | [4] -29.2% | [5] 8.7% | [6] 18.1%

c1ccc(CCCC2Sc3cccc4cccc(c34)S2)cc1
inactive: [1] -47.2% | [2] -25.6% | [3] -18.6% | [4] 14.4% | [5] -16% | [6] -28.5%

CC(C)(C#N)OC(=O)c1cc([N+](=O)[O-])cc([N+](=O)[O-])c1
inactive: [1] 8.55% | [2] 4.45% | [3] 13.1% | [4] -14.9% | [5] -9.55% | [6] -2.1%

CCOC(=O)C(CSC(=O)c1ccccc1)NC(=O)OCc1ccccc1 (configuration not stated)
inactive: [1] 40.4% | [2] -3.35% | [3] 21.2% | [4] -29.6% | [5] 2.65% | [6] 20.1%

O=C1c2cccc3c(Br)ccc(c23)C(=O)N1C1CCCCCCCCCCC1
active: [1] 99.2% | [2] 99.5% | [3] 99.5% | [4] 98.5% | [5] 99.2% | [6] 99.5%

ClC1=CC(Cl)=C2N=C(N3CCCC3)N=C3N=C(N4CCCC4)N=C1N32
inactive: [1] -15.2% | [2] -5.45% | [3] -19.7% | [4] -10.6% | [5] 1.6% | [6] 4.55%

CC(=O)OCCc1nnnn1C
inactive: [1] 4.9% | [2] -9.95% | [3] -14.6% | [4] -22.5% | [5] 2.45% | [6] 10.4%

O=C(c1ccco1)C(O)c1ccccc1 (configuration not stated)
inactive: [1] 1.3% | [2] 8.9% | [3] -2.6% | [4] -2.55% | [5] -11.9% | [6] 5.95%

C[C@H](CCC(c1ccccc1)c1ccccc1)[C@H]1CC[C@H]2[C@@H]3CC[C@@H]4C[C@H](O)CC[C@]4(C)C3=CC[C@]12C
inactive: [1] 1.7% | [2] -15.3% | [3] 4.1% | [4] 24.8% | [5] -1.75% | [6] 9.45%

O=S(=O)(c1ccccc1)c1ccc(CI)cc1
inactive: [1] 15.8% | [2] 19.9% | [3] 5.05% | [4] 17.4% | [5] 13.7% | [6] 9.05%
